For seven molecules, growth results are on record in PubChem BioAssay (NCI).

Some test systems named below: NCI-H23 lung; NCI-H226 lung; NCI-H322M lung; HOP-62 NSCLC; NCI-H460 lung; HOP-92 NSCLC; NCI-H522 lung; A549/ATCC NSCLC; 786-0 renal; COLO 205 colon; DU-145 prostate; K-562 leukemia; MALME-3M melanoma; MDA-MB-231 breast; RXF 393 renal; SF-268 CNS; SF-295 CNS; SF-539 CNS; UACC-257 melanoma; M14 melanoma.
What all share (experiment): NCI-60 one-dose screen, 48 h (100 = growth as untreated, 0 = no growth, -100 = all killed)
Settings in all cases: 10 µM unless noted

This is part of a sample that, as a whole, favours compounds with a hit. Of some 83,000 tested, about 20% had one in any assay.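 A percent growth of 40 corresponds to 60% growth inhibition; 0 means no net growth; -100 means all cells died. Active threshold: below 10.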 Unmarked numbers belong to inactive results. The source made the active and inactive calls.

Consider `Cc1cc(O)cc(-c2nn(C)cc2-c2cc(N3CCOCC3)nc(-c3cccnc3)n2)c1`, for which the growth with NCI-H23 lung was 56.1%; in the assay on NCI-H226 lung it was 36.7%; with NCI-H322M lung it was 59.7%; with HOP-62 NSCLC, 49.3%; with NCI-H460 lung, 12.4%; with HOP-92 NSCLC, 6.01% (active). The growth in the assay on NCI-H522 lung was 13.1%; in the assay on A549/ATCC NSCLC it was 39.3%; in the assay on 786-0 renal, 18.2%; in the assay on COLO 205 colon it was 16.3%; in the assay with DU-145 prostate, 53.7%; in the assay on K-562 leukemia it was 21.6%. The growth in the assay with MALME-3M melanoma was 55.7%; with MDA-MB-231 breast, 53.2%; with RXF 393 renal, 9.64% (active); in the assay with SF-268 CNS, 44.8%; in the assay with SF-295 CNS, 14.9%; in the assay on SF-539 CNS it was -12.8% (active). Also, the values for the growth in the assay on UACC-257 melanoma and in the assay with M14 melanoma were 61.3% and 28.4%, respectively.

As for `CSc1ccc2c3c(n(C[C@H](O)CO)c(=O)c2c1)-c1ccccc1C3=O`, the growth was 38.1% in the assay with NCI-H23 lung; 12.8% in the assay with NCI-H226 lung; 74.3% with NCI-H322M lung; 21.5% with HOP-62 NSCLC; 6.06% (active) with NCI-H460 lung; 106% with HOP-92 NSCLC. For the same molecule, the growth with NCI-H522 lung is 43.7%; in the assay with A549/ATCC NSCLC, 14.5%; in the assay on 786-0 renal, 27%; in the assay on COLO 205 colon, 54.2%; with DU-145 prostate it was 22%; in the assay on K-562 leukemia, 20.7%. The growth with MALME-3M melanoma was 74.4%; with MDA-MB-231 breast it was 108%; in the assay with RXF 393 renal it was 79.7%; with SF-268 CNS it was 44%; with SF-295 CNS, 14.3%; with SF-539 CNS it was 10.3%. In addition, the growth in the assay on UACC-257 melanoma was 85.5%; with M14 melanoma, 52.2%.

With `COc1c2c(cc3c1C(=O)N[C@@H]1[C@@H](O)[C@@H](O)[C@H](O)C[C@@H]31)OCCO2`, the growth with NCI-H23 lung was 104%; in the assay on NCI-H226 lung it was 92.6%; with NCI-H322M lung it was 93.5%; in the assay on HOP-62 NSCLC it was 99.9%; in the assay on NCI-H460 lung, 109%; with HOP-92 NSCLC, 91.6%. Also, the growth with NCI-H522 lung was 93.4%; with A549/ATCC NSCLC, 96.5%; with 786-0 renal, 97.4%; in the assay on COLO 205 colon, 103%; with DU-145 prostate, 107%; with K-562 leukemia, 95.6%. Also, the growth in the assay on MALME-3M melanoma was 106%; in the assay with MDA-MB-231 breast, 109%; in the assay with RXF 393 renal, 102%; in the assay with SF-268 CNS it was 97.9%; in the assay with SF-295 CNS it was 99.6%; in the assay on SF-539 CNS it was 106%. For the same molecule, the values for the growth with UACC-257 melanoma and in the assay on M14 melanoma were 98.8% and 105%, respectively.

For the molecule `CCOC(=O)c1nnn(Cc2cc(=O)oc3ccc(O)cc23)c1C`, the growth in the assay on NCI-H23 lung was 101%; in the assay with NCI-H226 lung, 99.6%; with NCI-H322M lung, 105%; in the assay on HOP-62 NSCLC it was 102%; with NCI-H460 lung, 99.3%; in the assay on HOP-92 NSCLC, 103%. Besides, the growth in the assay with NCI-H522 lung was 97.1%; in the assay on A549/ATCC NSCLC, 98.6%; with 786-0 renal, 103%; in the assay on COLO 205 colon, 105%; with DU-145 prostate, 115%; in the assay on K-562 leukemia, 103%. The growth was 103% with MALME-3M melanoma; 105% in the assay with MDA-MB-231 breast; 113% in the assay with RXF 393 renal; 108% in the assay with SF-268 CNS; 97.7% with SF-295 CNS; 102% with SF-539 CNS. In addition, the figures for the growth in the assay on UACC-257 melanoma and in the assay on M14 melanoma were 105% and 100%, respectively.

As to `CN1CCN(c2ccc(NC3=CC(=O)c4ncncc4C3=O)cc2)CC1`, the growth is -43.5% (active) with NCI-H23 lung; -47.7% (active) in the assay on NCI-H226 lung; 10.8% with NCI-H322M lung; -87.5% (active) in the assay with HOP-62 NSCLC; -24.4% (active) in the assay on NCI-H460 lung; -61.7% (active) in the assay with HOP-92 NSCLC. Moreover, the growth was -56.7% (active) in the assay on NCI-H522 lung; -7.95% (active) in the assay on A549/ATCC NSCLC; -50.5% (active) in the assay with 786-0 renal; -69.8% (active) with COLO 205 colon; -89.1% (active) in the assay on DU-145 prostate; -22.1% (active) with K-562 leukemia. For the same molecule, the growth in the assay on MALME-3M melanoma is -98.4% (active); with MDA-MB-231 breast, -15.1% (active); in the assay with RXF 393 renal it was -94.8% (active); with SF-268 CNS it was -46.3% (active); with SF-295 CNS, -96.1% (active); with SF-539 CNS, -96.1% (active). For the same molecule, the figures for the growth in the assay with UACC-257 melanoma and in the assay on M14 melanoma were -81.5% (active) and -81.8% (active), respectively.

Take `O=C(NC1CCC(Br)CC1)C1CCCC(S(=O)(=O)NC2CCCCC2)C1` (stereo not given): the growth with NCI-H23 lung was -3.95% [25 µM] (active); with NCI-H226 lung it was 19.7% [25 µM]; with NCI-H322M lung, 41.9% [25 µM]; in the assay on HOP-62 NSCLC, 13.8% [25 µM]; in the assay with NCI-H460 lung, 14.1% [25 µM]; in the assay on HOP-92 NSCLC it was -15.2% [25 µM] (active). The growth with NCI-H522 lung is -3.79% [25 µM] (active); in the assay with A549/ATCC NSCLC, 10.4% [25 µM]; in the assay on 786-0 renal, 36% [25 µM]; with COLO 205 colon, 13% [25 µM]; in the assay with DU-145 prostate it was 29.9% [25 µM]; in the assay with K-562 leukemia, 8.64% [25 µM] (active). In addition, the growth is 19.5% [25 µM] with MALME-3M melanoma; 36.1% [25 µM] in the assay on MDA-MB-231 breast; 37.2% [25 µM] in the assay with RXF 393 renal; 20.8% [25 µM] with SF-268 CNS; -4.06% [25 µM] (active) in the assay on SF-295 CNS; 28.8% [25 µM] in the assay on SF-539 CNS. Moreover, the figures for the growth in the assay with UACC-257 melanoma and in the assay on M14 melanoma were -6.91% [25 µM] (active) and 22.1% [25 µM], respectively.

For `O=C(/C=C/C12c3ccccc3C(c3ccccc31)C1C(=O)NC(=O)C12)c1ccco1` (stereo not given), the growth in the assay with NCI-H23 lung is 28.7%; in the assay with NCI-H226 lung it was 81.6%; in the assay with NCI-H322M lung it was 30.2%; in the assay on HOP-62 NSCLC it was 17.7%; in the assay with NCI-H460 lung it was 11%; in the assay on HOP-92 NSCLC, 24%. The growth in the assay on NCI-H522 lung is 17%; in the assay with A549/ATCC NSCLC it was 55.4%; with 786-0 renal it was 41.1%; in the assay with COLO 205 colon, 45.8%; with DU-145 prostate, -0.301% (active); with K-562 leukemia, 12.9%. Further, the growth with MALME-3M melanoma is 49.3%; in the assay on MDA-MB-231 breast, 40.3%; with RXF 393 renal, 1.72% (active); in the assay with SF-268 CNS, 28.7%; in the assay with SF-295 CNS it was 41.9%; with SF-539 CNS it was 30.8%. Besides, the growth is 44.9% in the assay with UACC-257 melanoma and 46.6% in the assay with M14 melanoma.
